Screening results from PubChem.
The list is not random: actives were taken first. Their share in the collection is about 2.4%.
D2 PAM-1 – Beta-Arrestin HTS for Positive Allosteric Modulators of the Human D2 Dopamine Receptor: Potentiators; DiscoveRx D2 beta-arrestin cells, luminescence, 90 min; 100% = 57 uM dopamine signal; AID 624464, 2012; 0.23% of 360,000 active; potentiation, % (concentration not given with the values); in the data active = potentiation above about 50%; inconclusive = mostly about 30% to 49%
Target sequence (P14416 whole entry, looked up): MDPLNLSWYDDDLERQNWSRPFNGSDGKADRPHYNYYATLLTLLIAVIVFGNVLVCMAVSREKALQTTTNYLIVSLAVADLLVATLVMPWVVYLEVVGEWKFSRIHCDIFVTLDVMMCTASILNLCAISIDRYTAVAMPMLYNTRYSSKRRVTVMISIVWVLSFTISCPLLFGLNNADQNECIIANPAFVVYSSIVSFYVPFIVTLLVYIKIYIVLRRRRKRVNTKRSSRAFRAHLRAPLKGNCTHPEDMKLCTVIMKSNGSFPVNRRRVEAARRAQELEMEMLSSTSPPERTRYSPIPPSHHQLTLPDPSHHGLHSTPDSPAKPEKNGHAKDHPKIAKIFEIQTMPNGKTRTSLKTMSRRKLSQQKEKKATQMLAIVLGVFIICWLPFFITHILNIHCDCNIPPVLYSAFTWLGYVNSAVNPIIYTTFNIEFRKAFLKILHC
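PathHunter D2 cells, attached overnight at 37 deg C, received compound in DMSO plus dopamine at EC20 (50 nM final) for 90 min at 37 deg C. Beta-arrestin recruitment was read as luminescence after 1 h with detection reagent at ambient temperature.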
D2 PAM-2 – HTS Assay for Positive Allosteric Modulators of the Human D2 Dopamine Receptor: Primary Screen for Potentiators; potentiation, % at 10 µM; D(2) dopamine receptor (Homo sapiens), P14416; AID 485347, 2010; HEK293 T-REx D2, calcium flux, EC20 dopamine potentiation; 0.34% of 340,000 active;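 active = potentiation over 3 SD above the plate norm, cut at about 30% in these data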; also: 0% is about no effect
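Potentiation of an EC20 dopamine calcium response measured kinetically over 180 s, after a preceding 180 s compound-only read flagging agonists. Cells: inducible Hek293 Trex D2 line, 4000/well, cultured overnight at 30 C before dye loading.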
D2 ag-1 – HTS Assay for Allosteric Agonists of the Human D2 Dopamine Receptor: Primary Screen for Agonists. D(2) dopamine receptor (Homo sapiens), P14416. HEK293 T-REx D2 cells, calcium flux agonist mode. activation, % at 2 µM. 0.53% of 340,000 active;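 active = activation over 3 SD above normal in the single-dose calcium agonist read, cut at about 30% in these data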; also: 0% is about no effect
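Tetracycline-induced HEK293 Trex cells with D2 receptor force-coupled to calcium signaling, plated overnight at 30 C and loaded with no-wash calcium dye. Calcium flux read kinetically for 180 s after compound addition; responses flag agonists.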
D2 ag-2 – Beta-Arrestin HTS for Positive Allosteric Modulators of the Human D2 Dopamine Receptor: Agonists; activation, % (test concentration not listed); 0.084% of 360,000 active; DiscoveRx PathHunter D2 beta-arrestin, luminescence, 90 min; 100% = 57 uM dopamine signal; D(2) dopamine receptor (Homo sapiens), P14416; in the data active = activation above about 40%; inconclusive = between about 15% and that limit
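Agonist mode: compounds alone added to overnight-plated D2 PathHunter cells for 90 min at 37 C, with 57 uM final dopamine (EC100) defining full response. Beta-arrestin recruitment detected by chemiluminescent reagent, read after 1 h at ambient temperature.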
D2 antagonist – HTS Assay for Allosteric Antagonists of the Human D2 Dopamine Receptor: Primary Screen for Antagonists; AID 485344, 2010; D(2) dopamine receptor (Homo sapiens), P14416; 2% of 340,000 active; HEK293 TREx D2 cells, calcium flux, dopamine EC80; inhibition, % at 10 µM; in the data active = inhibition above about 30%; inactive = below that, where a call was filed; also: 0% is about no effect
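In this primary screen, negative modulation is detected by tracking calcium flux after an EC80 dopamine challenge in inducible HEK293 T-REx D2 cells preexposed to test compound for 180 s.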
D3 arrestin ag – qHTS of D3 Dopamine Receptor Agonist: D3 Dopamine Receptor B-arrestin Agonist Confirmatory Assay; 4% of 2,300 active; AID 720506, 2013; shares compounds with D2 ag-1; Potency, µM (top dose mostly 76.9 µM), for inactives: at the top dose activation, most hits filed as activators; DiscoveRx D3 beta-arrestin cells, luminescence, 90 min;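 also: potency is read from the fitted curve at half-maximal effect; 100% = dopamine control response; nearly all actives have a fitted effect of over 70% in size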
D2 ag-3 – qHTS of D3 Dopamine Receptor Agonist: D2 Dopamine Receptor B-arrestin Agonist Counterscreen; Potency, µM (top dose mostly 76.9 µM), for inactives: at the top dose activation, actives largely listed as activators; 5.9% of 2,300 active; DiscoveRx PathHunter D2 beta-arrestin, luminescence, 90 min; response scale: percent relative to full dopamine signal; shares compounds with D2 ag-1; also: potency is read from the fitted curve at half-maximal effect; % of control where 0% means no effect; nearly all actives have a fitted effect of over 70% in size
Starred values were filed as active, the others as inactive; ? = inconclusive; nt = no result shown; ! = not active in a repeat. Unless noted, calls follow the shape of the dose curve; as a rule, active = well fitted activation curve with a large enough effect; inconclusive = small, poorly fitted or top-dose-only effect; inactive = flat fitted curve, though single readings scatter.

SMILES | D2 PAM-1 | D2 PAM-2 | D2 ag-1 | D2 ag-2 | D2 antagonist | D3 arrestin ag | D2 ag-3
CCC1(C)NC(=O)N(CC(=O)N2CCC(Cc3ccccc3)CC2)C1=O (configuration not stated) | -5 | -4 | 1 | -3 | -20 | nt | nt
CN(C)S(=O)(=O)c1ccc(Cl)c(NC(=O)CN2CCc3ccccc3C2)c1 | 16 | -25 | 61* | 64* | 87* | 10µM* | 14µM*
O=C(CSCC(=O)Nc1cccc2ccccc12)Nc1cccc2ccccc12 | -6 | nt | nt | 1 | nt | nt | nt
Cc1cc(C)cc(OCC(O)CN2CCN(C(=O)c3ccco3)CC2)c1 (configuration not stated) | -17 | -27 | 61* | 10 | 35* | 21% | 20%
Cn1cc(CN2CCC(O)CC2)c(-c2ccc(Oc3ccccc3)cc2)n1 | -12 | -14 | 1 | -7 | 10 | nt | nt
CC(C)(C)c1ccc(S(=O)(=O)N2CCC(Oc3ccc(-n4cnnn4)cc3)CC2)cc1 | nt | 8 | 0 | nt | nt | nt | nt
COc1ccccc1OCC(=O)NCCS(=O)(=O)N1CCN(c2ccccc2)CC1 | 15 | -14 | 44* | ? | 62* | ? | ?
CCOc1cccc(-c2c(C(=O)N/N=C(\C)c3cccs3)nnn2-c2nonc2N)c1 | 2 | 9 | 18 | -5 | 16 | -4% | -3%
CCOC(=O)CCc1c(C(=O)OCC)[nH]c(CC)c1C(=O)OCc1ccccc1 | 1 | -2 | 0 | -7 | 7 | -3% | -3%
Cc1occc1-c1nnc(SCC(=O)Nc2nc3ccccc3s2)o1 | -2 | -22 | 45* | 6 | -19 | -4% | -2%
O=C(Nc1ccccc1C(F)(F)F)N1CCN(c2ccccn2)CC1 | -1 | -16 | 50* | -5 | 19 | 0% | 5%
Cc1ccc(C(=O)CN2CCN(c3ccccn3)CC2)c(C)c1 | 4 | nt | nt | ? | nt | ? | ?
CCOc1ccc(-c2nnc(SCC(=O)Oc3ccccc3)o2)cc1 | nt | 0 | 0 | nt | nt | nt | nt
CC(=O)/C(C[N+]1(C)CCCCC1)=N\O | -15 | nt | 0 | 1 | 44* | nt | nt
CCCCC(=O)Nc1ncc(S(=O)(=O)c2ccc([N+](=O)[O-])cc2)s1 | -8 | 4 | 4 | ? | -6 | nt | nt
COC(=O)c1ccc(Cl)cc1NC(=O)N1CC=C(c2c[nH]c3ccccc23)CC1 | nt | -4 | 3 | nt | nt | nt | nt
CCCCn1c(N)c(N(CCOC)C(=O)CN2C(=O)C3CCCCC3C2=O)c(=O)[nH]c1=O (configuration not stated) | -4 | -8 | 0 | 4 | 15 | nt | nt
COc1ccccc1N1CCN(Cc2cc3c(cc2[N+](=O)[O-])OCO3)CC1 | -3 | -17 | 0 | -6 | 52* | nt | nt
COc1ccc(C(=O)Nc2ccc(NC(=O)c3ccccc3)cc2)cc1S(=O)(=O)N1CCOCC1 | -10 | -18 | 0 | 3 | 16 | nt | nt
O=C(NNC1CC(=O)N(c2ccc(Cl)cc2)C1=O)c1ccco1 (configuration not stated) | -9 | -3 | 0 | -2 | 3 | nt | nt
COc1cc(OC)c(NC(=O)CCS(=O)(=O)c2ccc3c(c2)oc(=O)n3C)cc1Cl | nt | 0 | 0 | nt | nt | nt | nt
O=C(CN1CCN(c2ccccc2)CC1)Nc1ccc(-n2cnnn2)cc1 | -1 | -22 | 69* | 11 | 51* | ? | ?
CCN(C(=O)CSc1ncccn1)c1c(N)n(Cc2ccccc2)c(=O)[nH]c1=O | -3 | -3 | 0 | -3 | 7 | -7% | -4%
CCC(C)N(NC(C)=O)c1nc(Cl)nc(NC(C)(C)C)n1 (configuration not stated) | 3 | -24 | 80* | -1 | 11 | -1% | -3%
CSc1nc2ccccc2c(=O)n1C1CCOC(C)(C)C1 (configuration not stated) | 2 | 8 | 21 | ? | 19 | 19% | 4%
SMILES | D2 PAM-1 | D2 PAM-2 | D2 ag-1 | D2 ag-2 | D2 antagonist | D3 arrestin ag | D2 ag-3
Cc1cc(-c2ccc(C)c(S(=O)(=O)NCCCN3CCN(c4ccccc4)CC3)c2)on1 | -8 | -28 | 72* | 11 | 73* | ? | ?
COc1ccc(C(=O)NCC(=O)N/N=C/c2cn[nH]c2-c2ccccc2)cc1 | -3 | nt | 11 | 10 | 19 | -1% | 7%
O=c1c(CN2CCN(Cc3ccccc3F)C(CCO)C2)coc2ccccc12 (configuration not stated) | -11 | 1 | 9 | 3 | -19 | nt | nt
O=C(CN1CCN(c2ccccc2)CC1)c1ccc2cc[nH]c2c1 | -14 | -24 | 84* | -3 | 90* | 20% | 27%
O=C(NCc1ccccc1)c1nncc(-c2ccccc2)n1 | -15 | -2 | 0 | -5 | 9 | 2% | -4%
Fc1ccc(CN2CCN(c3ncccn3)CC2)c(F)c1 | 29 | -24 | 95* | 60* | 79* | ? | 16µM*
CCC(C)Nc1ccc(NC(C)CC)cc1 (configuration not stated) | -2 | 0 | 1 | 7 | -10 | 1% | 14%
COc1ccc(N=C(N)SCc2ccccn2)cc1 | -9 | -7 | 33* | -2 | 45* | 3% | -7%
Cc1cccc(CCNC(=O)C2CCCN(c3ncnc4c3nc3n4CCCCC3)C2)c1 (configuration not stated) | -5 | 0 | 0 | -1 | 6 | nt | nt
CSc1cccc(NC(=O)C2CCCN(S(=O)(=O)c3ccc4c(c3)CCCN4C(C)=O)C2)c1 (configuration not stated) | nt | -4 | 0 | nt | nt | nt | nt
CCc1ccc(C(=O)c2cn(CC(=O)Nc3ccc(C)c(C)c3)c3ccccc3c2=O)cc1 | nt | 6 | -1 | nt | nt | nt | nt
Cc1ccc(NC(=O)c2ccc(F)c(S(=O)(=O)NCCc3ccccc3)c2)cc1F | nt | 1 | 1 | nt | nt | nt | nt
